Most compounds without a hit are left out; they make up all but 12% or so of the library.
Sfp inh: blocks B. subtilis Sfp PPTase activity; Biochemical Sfp PPTase activity, qHTS; 310,000 compounds, 3.5% hits; Q9F4F7; Potency, µM, inactives show largest response in the series, negative = inhibition, usual class: inhibitors;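 also: the enzyme is Sfp with the accession as filed and its product quenches rhodamine fluorescence; potency is read from the fitted curve at half-maximal effect; 0% = enzyme reaction without inhibitor and -100% = no enzyme wells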
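Compounds were incubated with enzyme (final 15 nM) for 15 min at room temperature before substrate addition started the reaction. Fluorescence at 525 nm excitation, 598 nm emission was recorded immediately and after 30 minutes.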
JMJD2A Tudor: JMJD2A Tudor domain (human) inhibition; O75164; AlphaScreen JMJD2A-Tudor / H3K4me3 peptide binding; Potency, µM (series often up to 114 µM), for the others: at the highest dose activity change, negative = inhibition, most hits filed as inhibitors; 390,000 compounds, 4.4% hits; AID 504339; also: potency is read from the fitted curve at half-maximal effect; % is scaled to controls: 0 for no effect and ±100 for the full control effect; nearly all actives have a fitted effect of over 50% in size
HP1b chromo inh: blocks HP1-beta chromodomain binding to methylated histone tails. Potency, µM (series often up to 114 µM), without a hit: at the highest dose activity change, negative = inhibition, hits mostly inhibitors. 390,000 compounds, 0.56% hits. AID 540317. AlphaScreen HP1-beta / biotin-H3K9me3 peptide binding. P83916; also: potency is read from the fitted curve at half-maximal effect; nearly all actives have a fitted effect of over 70% in size
Target sequence (P83916 whole entry, looked up): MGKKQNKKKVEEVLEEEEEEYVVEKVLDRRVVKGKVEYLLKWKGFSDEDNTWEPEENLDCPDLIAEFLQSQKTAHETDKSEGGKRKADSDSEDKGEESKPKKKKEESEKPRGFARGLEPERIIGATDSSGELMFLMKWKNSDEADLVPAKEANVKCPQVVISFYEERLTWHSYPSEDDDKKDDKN
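Compound inhibition of the preformed complex between 50 nM HP1-beta and 50 nM biotinylated H3K9me3 peptide was read by AlphaScreen. Buffer was PBS pH 7.4 with 0.01% Tween-20. Incubations ran 30 min at room temperature, with 10 ug/mL donor/acceptor beads.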
BAZ2B block: BAZ2B (human) inhibition | Q9UIF8 | AlphaScreen BAZ2B-H3K14Ac peptide displacement | Potency, µM (doses to about 114 µM), for inactives: at the top dose activity change, negative = inhibition, hits mostly inhibitors | 360,000 compounds, 4.4% hits | AID 504333; also: potency is read from the fitted curve at half-maximal effect; % is scaled to controls: 0 for no effect and ±100 for the full control effect; nearly all actives have a fitted effect of over 60% in size
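In this displacement format the biotinylated H3(5-23) peptide acetylated at Lys14 serves as ligand at 50 nM, with BAZ2B at 50 nM in PBS pH 7.4 containing 0.01% Tween-20. Donor and acceptor beads are 10 ug/mL final.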
G9a inh-1: G9a (human) methyltransferase inhibition. 350,000 compounds, 8.8% hits. Potency, µM (series often up to 102 µM), without a hit: top-dose activity, negative = inhibition, hits mostly inhibitors. AID 504332. G9a H3K9 monomethylation, AlphaScreen, 2 h; also: potency is read from the fitted curve at half-maximal effect; % is scaled to controls: 0 for no effect and ±100 for the full control effect; nearly all actives have a fitted effect of over 75% in size
Target sequence (Q96KQ7 913-1193 limits assumed): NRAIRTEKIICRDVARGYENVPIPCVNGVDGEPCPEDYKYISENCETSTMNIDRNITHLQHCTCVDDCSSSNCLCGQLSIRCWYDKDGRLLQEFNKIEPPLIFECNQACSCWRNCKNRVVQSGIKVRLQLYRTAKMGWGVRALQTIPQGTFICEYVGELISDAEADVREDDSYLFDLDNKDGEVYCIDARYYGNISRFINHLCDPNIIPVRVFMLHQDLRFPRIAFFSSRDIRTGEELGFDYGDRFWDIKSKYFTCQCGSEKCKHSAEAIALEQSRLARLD
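G9a (20 nM) was preincubated 15 min with compound, then reacted 2 h at room temperature with 500 nM biotin-H3K9 peptide and 20 µM SAM. Monomethyl-H3K9 detected by AlphaScreen using anti-H3K9me1 antibody.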
Sfp inh conf: Sfp phosphopantetheinyl transferase inhibition, confirmation | shares compounds with Sfp inh | Sfp PPTase enzymatic assay, qHTS titration | Potency, µM (doses to about 114 µM), inactives show at the highest dose activity change, negative = inhibition, hits mostly inhibitors | 380 compounds, 79% hits | AID 2701;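 also: potency is read from the fitted curve at half-maximal effect; plate controls were uninhibited Sfp reaction for no effect and no enzyme control for full effect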
Target sequence (Q9F4F7 whole entry, looked up): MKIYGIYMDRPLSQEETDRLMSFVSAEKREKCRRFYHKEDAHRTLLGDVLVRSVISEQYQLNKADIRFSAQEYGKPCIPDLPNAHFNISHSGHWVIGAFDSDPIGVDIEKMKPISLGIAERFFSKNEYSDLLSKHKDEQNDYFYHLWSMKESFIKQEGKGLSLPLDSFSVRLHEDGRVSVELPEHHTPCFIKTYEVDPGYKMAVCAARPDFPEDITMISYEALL
Sfp PPTase gel: Inhibits Bacillus subtilis Sfp phosphopantetheinyl transferase. purified Sfp, gel-based phosphopantetheinylation read-out. Potency, µM, most hits filed as inhibitors. shares compounds with Sfp inh. AID 2707. 210 compounds, 20% hits;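 active = potency below 100 µM; inconclusive = dose-dependent response but potency above 100 µM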;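 also: band intensities scaled against SCH202676 control wells before curve fitting; potency is an IC50 for inhibitors of Sfp transfer activity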
ME-1 growth: ME-1 cell growth inhibition. shares compounds with BAZ2B block. ME-1 cell proliferation, ATP luminescence, 48 h. Potency, µM (doses to about 56.1 µM), inactives show top-dose activity change, negative = inhibition, hits mostly inhibitors. 140 compounds, 20% hits. AID 504370
G9a inh-2: inhibits human G9a histone lysine methyltransferase, hit confirmation. shares compounds with JMJD2A Tudor. G9a H3K9 monomethylation, AlphaScreen, 2 h. Potency, µM, actives largely listed as inhibitors. 370 compounds, 89% hits. AID 588344; also: potency is read from the fitted curve at half-maximal effect; nearly all actives have a fitted effect of over 65% in size
Active calls of the source: *; [ ] = another dose, or the depositor's remark. Unless noted, calls follow the shape of the dose curve; as a rule, active = well fitted curve in the direction sought with a large enough effect; inconclusive = small, poorly fitted or top-dose-only effect, or another doubt; inactive = no such curve, though single readings can be large; an effect the other way counts as inactive or inconclusive.

`COc1ccccc1CNC(=O)c1cc2sccc2n1Cc1ccc(Cl)cc1` gave JMJD2A Tudor -25%, HP1b chromo inh 26%, BAZ2B block -3% and G9a inh-1 -2%[59 µM].
`O=c1oc2c(O)c(O)cc3c(=O)oc4c(O)c(O)cc1c4c23` gave Sfp inh inconclusive, JMJD2A Tudor 0.71µM*, HP1b chromo inh inconclusive, BAZ2B block 0.79µM*, G9a inh-1 1.3µM* and ME-1 growth -8%.
COc1ccc(N2C(=O)CC(NNc3nc4ccccc4s3)C2=O)cc1 (stereo unspecified) was read as Sfp inh -5%, JMJD2A Tudor -3%, HP1b chromo inh 42%, BAZ2B block -9% and G9a inh-1 -20%[59 µM].
Screening CCn1c(SCC(N)=O)nnc1-c1ccco1 returned Sfp inh 6%, JMJD2A Tudor -7%, HP1b chromo inh 12%, BAZ2B block 10% and G9a inh-1 9%.
`Cc1ccnc(NC(=S)N2CCN(c3cccc(C(F)(F)F)c3)CC2)c1` gave Sfp inh 2.5µM*, JMJD2A Tudor 1µM*, HP1b chromo inh -13%[57 µM], BAZ2B block 20µM*, G9a inh-1 1µM*, Sfp inh conf 15µM* and G9a inh-2 0.28*.
For COc1cc(/C=N/NC(=O)c2cncc(Br)c2)cc([N+](=O)[O-])c1O the results were Sfp inh 9%, JMJD2A Tudor -22%[11.4 µM], HP1b chromo inh 35%, BAZ2B block 8.9µM*, G9a inh-1 inconclusive and ME-1 growth 35µM*.
Screening COc1ccc(OC)c(-c2c3cc(O)c(=O)cc-3oc3cc(O)c(O)cc23)c1 returned Sfp inh 11µM*, JMJD2A Tudor 1.6µM*, HP1b chromo inh inconclusive, BAZ2B block 2.8µM*, G9a inh-1 6.3µM* and ME-1 growth 22µM*.
For CCC(CC)C(=O)N1CCc2cc(OC)c(OC)cc2C1COc1ccc2c(C)cc(=O)oc2c1 (stereo unspecified) the results were JMJD2A Tudor -14%, HP1b chromo inh 13%, BAZ2B block 1% and G9a inh-1 -6%[59 µM].
COc1ccc(Br)cc1CNc1ccc(O)cc1 was read as Sfp inh 20µM*, JMJD2A Tudor inconclusive, HP1b chromo inh inconclusive, BAZ2B block 40µM*, G9a inh-1 inconclusive, Sfp inh conf inconclusive, Sfp PPTase gel inconclusive and G9a inh-2 3.2*.
CCOc1cccc(C2c3c(oc4cc(C)c(C)cc4c3=O)C(=O)N2c2nc(C)c(C)s2)c1 (stereo unspecified) was read as JMJD2A Tudor -10%, HP1b chromo inh 21%, BAZ2B block 1%[57.1 µM] and G9a inh-1 13%[59 µM].
O=C(c1ccc2c(c1)N(Cc1ccc(Cl)cc1)C(=O)c1ccccc1S2(=O)=O)N1CCOCC1 was read as JMJD2A Tudor -27%, HP1b chromo inh 8%, BAZ2B block -10% and G9a inh-1 -4%[59 µM].
O=C(Nc1ccc(N2CCOCC2)cc1)c1ccc2ncsc2c1 was read as JMJD2A Tudor -20% and HP1b chromo inh 10%.
Screening CC(=O)Oc1cc(-c2coc3cc(OC(C)=O)c(OC(C)=O)c(OC(C)=O)c3c2=O)cc(OC(C)=O)c1OC(C)=O returned Sfp inh -91%, G9a inh-1 -140%[2.33 µM] and ME-1 growth 4%.
`Cc1cc(C(=O)NC2Cc3ccccc3C2)c(C)o1` gave Sfp inh -5%, JMJD2A Tudor -17%, HP1b chromo inh 15%, BAZ2B block -12% and ME-1 growth -39%[25.6 µM].
`O=C1c2ccccc2C(=O)N1/N=C/c1ccc(O)c(O)c1O` gave Sfp inh 7.9µM*, JMJD2A Tudor 22µM*, HP1b chromo inh 22µM*, BAZ2B block inconclusive, G9a inh-1 inconclusive and ME-1 growth inconclusive.
`Nc1nnc(-c2cccc([N+](=O)[O-])c2)s1` gave Sfp inh 16%, JMJD2A Tudor -1%[57.1 µM], HP1b chromo inh 43%, BAZ2B block 5% and G9a inh-1 0%.
For Cn1c(SCc2ccc(C#N)cc2)nnc1-c1ccccc1 the results were Sfp inh 9%, JMJD2A Tudor -6%, HP1b chromo inh 27%, BAZ2B block -8% and G9a inh-1 inconclusive.
C=CN1CCCC1=O was read as Sfp inh 5% and ME-1 growth -11%.
Screening CN(C)CCc1c[nH]c2ccc(CC3COC(=O)N3)cc12 (stereo unspecified) returned Sfp inh 16%, G9a inh-1 6%[2.33 µM] and ME-1 growth -6%.
For Nc1ccc(N)c(C(=O)O)c1 the results were Sfp inh inconclusive, JMJD2A Tudor 3.5µM*, HP1b chromo inh 3.2µM*, BAZ2B block 4µM*, G9a inh-1 7.9µM* and ME-1 growth -11%.
`O=S(=O)(c1ccc2ccccc2c1)N1CCOCC1` gave Sfp inh 16%, JMJD2A Tudor -16%, HP1b chromo inh 41%, BAZ2B block 6% and G9a inh-1 -5%.
For COc1ccc(CN2C(=O)c3cccnc3C2=O)cc1S(=O)(=O)N1CCCCC1 the results were Sfp inh 10%, JMJD2A Tudor -15%, HP1b chromo inh 9%[57 µM], BAZ2B block inconclusive and G9a inh-1 -29%.
O=C(OCC1OC(OC(=O)c2cc(O)c(O)c(OC(=O)c3cc(O)c(O)c(O)c3)c2)[C@@H](OC(=O)c2cc(O)c(O)c(OC(=O)c3cc(O)c(O)c(O)c3)c2)C(OC(=O)c2cc(O)c(O)c(OC(=O)c3cc(O)c(O)c(O)c3)c2)C1OC(=O)c1cc(O)c(O)c(OC(=O)c2cc(O)c(O)c(O)c2)c1)c1cc(O)c(O)c(OC(=O)c2cc(O)c(O)c(O)c2)c1 (stereo partly specified) was read as Sfp inh 11µM*, G9a inh-1 inconclusive and ME-1 growth 22µM*.
`Cc1ccc(NC(=O)c2ccc(NC(=O)N3CCSc4ncccc43)cc2)c(Cl)c1` gave JMJD2A Tudor -12%, HP1b chromo inh 3%, BAZ2B block -11% and G9a inh-1 -32%[59 µM].
